# According to PubChem BioAssay (Tox21):
# Results filed as inconclusive are left out. Values without a mark were called inactive. Active and inactive are the calls of the source. Unless noted, calls come from the whole dose curve; as a rule, active = well fitted curve in the direction sought with a large enough effect in the repeat runs; inconclusive = weak or mixed curves; inactive = no such curve, though single readings can be large; an effect the other way counts as inactive or inconclusive.
# What was measured:
# [1] = qHTS assay to identify small molecule agonists of the RXR signaling pathway - cell viability counter screen (AID 1159529); note: nearly all actives have a fitted effect of over 50% in size; note: potency is the fitted concentration of half-maximal effect;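 for activity change, negative = cytotoxicity: HEK 293T cells carrying an RXR-alpha UAS beta-lactamase reporter; series mostly up to about 77 µM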
# Method in brief: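 Counter screen: CellTiter-Glo luminescence. Cells: RXR-alpha-UAS-bla HEK 293T. Medium: 2% charcoal-stripped FBS. Treatment: 16 h, 37 C. Reagent incubation: 30 min, RT.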
# [2] = qHTS assay to identify small molecule antagonists of the retinoid acid receptor (RAR) signaling pathway - cell viability counter screen (AID 1159551); note: nearly all actives have a fitted effect of over 35% in size; note: potency is the fitted concentration of half-maximal effect
# Method in brief: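 Cytotoxicity counter screen: ATP content quantified by CellTiter-Glo luminescence in C3RL4 cells treated 6 hr at 37 C with compound and retinol (1 uM final). Cells plated at 1,000/well and cultured overnight before dosing.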
# [3] = qHTS assay to identify small molecule antagonists of the retinoic acid receptor (RAR) signaling pathway (AID 1159552; note: nearly all actives have a fitted effect of over 50% in size; note: potency is the fitted concentration of half-maximal effect)
# Method in brief: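 Antagonism of retinol-induced RARE reporter activity was measured in C3RL4 cells. Exposure to compounds and 1 uM final retinol lasted 6 hr at 37 C, with luminescence as endpoint.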
# [4] = qHTS assay to identify small molecule agonists of the retinoic acid receptor (RAR) signaling pathway (AID 1159553); note: potency is the fitted concentration of half-maximal effect
# Method in brief: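 Luminescence was measured 30 min after luciferase reagent addition at room temperature. Before that, C3RL4 reporter cells (1,000 per well, plated overnight) were treated with compound for 6 hr at 37 C and 5% CO2.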
# [5] = qHTS assay to identify small molecule antagonists of the estrogen related receptor (ERR) signaling pathway from Tox21 library - cell viability counter screen (AID 1224834); note: nearly all actives have a fitted effect of over 30% in size; note: potency is the fitted concentration of half-maximal effect
# Method in brief: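 CellTiter-Fluor fluorescence, read after 30 min at 37 C, measures viability of ERR cells. Cells plated at 2,000/well and incubated 6 h before pin-tool compound addition, then exposed 17.5 hours at 37 C.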
# [6] = molecular target: Luciferin 4-monooxygenase (Photinus pyralis) (UniProt P08659); assay: qHTS assay to identify small molecule inhibitors of firefly luciferase (AID 1224835); note: nearly all actives have a fitted effect of over 25% in size; note: potency is the fitted concentration of half-maximal effect; for activity change, negative = inhibition: series mostly up to about 120 µM
# Method in brief: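 Quantitative HTS format; KM concentrations of both substrates. Purified P. pyralis FLuc activity quantified from luminescence images.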
# [7] = qHTS assay to identify small molecule agonists of the constitutive androstane receptor (CAR) signaling pathway - cell viability counter screen (AID 1224836); note: nearly all actives have a fitted effect of over 45% in size; note: potency is the fitted concentration of half-maximal effect; for viability change, negative = cytotoxic: series mostly up to about 92 µM
# Method in brief: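 Double-stable HepG2 hepatoma cells (hCAR plus CYP2B6-2.2kb) are treated for 23 h at 37 C with test compounds in 15-point concentration series. PK11195 at 0.75 uM final is co-added. Cell viability is quantified by CellTiter-Fluor.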
# [8] = molecular target: Nuclear receptor subfamily 1 group I member 3 (Homo sapiens) (UniProt Q14994); assay: qHTS assay to identify small molecule antagonists of the constitutive androstane receptor (CAR) signaling pathway (AID 1224838);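 note: HepG2 cells stably expressing hCAR with CYP2B6 luciferase reporter stimulated by CITCO; nearly all actives have a fitted effect of over 40% in size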; note: potency is the fitted concentration of half-maximal effect
# Method in brief: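 Antagonism measured as luciferase signal (ONE-Glo, 30 min, room temperature) in CAR-stimulated cells: HepG2-CYP2B6-hCAR double-stable line exposed 24 hr at 37 C to compound in a 15-point series plus 50 nM CITCO.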
# [9] = molecular target: Nuclear receptor subfamily 1 group I member 3 (Homo sapiens) (UniProt Q14994); assay: qHTS assay to identify small molecule agonists of the constitutive androstane receptor (CAR) signaling pathway (AID 1224839); note: nearly all actives have a fitted effect of over 15% in size; note: potency is the fitted concentration of half-maximal effect;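 for activation: HepG2 cells stably carrying human CAR and a CYP2B6 luciferase reporter; series mostly up to about 92 µM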
# Method in brief: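 Readout: firefly luciferase luminescence via ONE-Glo. System: HepG2 double-stable for hCAR and CYP2B6-2.2kb. Conditions: 15-point compound titration, PK11195 at 0.75 uM final, 24 h incubation.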
# [10] = qHTS assay to identify small molecule antagonists of the estrogen related receptor signaling pathway with the pleiotropic PPARgamma coactivator (PGC) from Tox21 10K library (AID 1224841; call rule not given here; note: series mostly up to about 92 µM; actives are mostly falling curves and most rising ones were filed inactive; nearly all actives have a fitted effect of over 50% in size)
# Method in brief: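 Luminescence (One-Glo, 30 min at room temperature) after 18 h compound treatment at 37 C of PGC/ERR reporter cells plated at 2,000 cells/well and settled 6 h beforehand.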
# [11] = qHTS assay to identify small molecule agonists of the estrogen related receptor signaling pathway with the pleiotropic PPARgamma coactivator (PGC) from Tox21 10K library (AID 1224842); note: nearly all actives have a fitted effect of over 15% in size
# Method in brief: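 PGC/ERR reporter cells (NTP line) were seeded 2,000 per well, rested 6 h at 37 C/5% CO2, then pin-dosed with compounds in DMSO for 18 h at 37 C; luciferase read by One-Glo luminescence after 30 min at room temperature.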
# [12] = qHTS assay to identify small molecule antagonists of the estrogen related receptor signaling pathway with the pleiotropic PPARgamma coactivator (PGC) from Tox21 10K library - cell viability counter screen (AID 1224840; active = well fitted cell-killing curve with a large enough effect in the repeat runs, not every such curve was filed as active; note: nearly all actives have a fitted effect of over 40% in size; note: potency is the fitted concentration of half-maximal effect)
# Method in brief: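 Counter-screen for cytotoxicity: after 17.5 h compound exposure at 37 C, CellTiter-Fluor reagent added to PGC/ERR cells for 30 min and fluorescence read. Cells were seeded at 2,000 per well 6 h before dosing.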
# [13] = molecular target: Thyrotropin receptor (Homo sapiens) (UniProt P16473); assay: qHTS assay to identify small molecule agonists of the thyroid stimulating hormone receptor (TSHR) signaling pathway (AID 1224843; calls by dose curve; note: nearly all actives have a fitted effect of over 45% in size; note: potency is the fitted concentration of half-maximal effect)
# Method in brief: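 Compounds are titrated over 15 concentrations, in triplicate, onto TSHR-HEK293 cells seeded at 800/well. Plates sit 30 min at room temperature before cAMP-d2 and anti-cAMP cryptate are added; signal is read after a further hour.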
# [14] = qHTS assay to identify small molecule antagonists of the constitutive androstane receptor (CAR) signaling pathway - cell viability counter screen (AID 1224837); note: nearly all actives have a fitted effect of over 45% in size; note: potency is the fitted concentration of half-maximal effect; for activity change, negative = cytotoxicity: series mostly up to about 92 µM
# Method in brief: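 Cytotoxicity counter-screen: CellTiter-Fluor fluorescence after 23 h compound exposure (15-point qHTS) in double-stable HepG2-CYP2B6-hCAR cells, with 50 nM CITCO added.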
# % is set by controls: 0 for no effect and ±100 for the full control effect.
# Chain of Luciferin 4-monooxygenase (Photinus pyralis) (P08659 whole entry, looked up): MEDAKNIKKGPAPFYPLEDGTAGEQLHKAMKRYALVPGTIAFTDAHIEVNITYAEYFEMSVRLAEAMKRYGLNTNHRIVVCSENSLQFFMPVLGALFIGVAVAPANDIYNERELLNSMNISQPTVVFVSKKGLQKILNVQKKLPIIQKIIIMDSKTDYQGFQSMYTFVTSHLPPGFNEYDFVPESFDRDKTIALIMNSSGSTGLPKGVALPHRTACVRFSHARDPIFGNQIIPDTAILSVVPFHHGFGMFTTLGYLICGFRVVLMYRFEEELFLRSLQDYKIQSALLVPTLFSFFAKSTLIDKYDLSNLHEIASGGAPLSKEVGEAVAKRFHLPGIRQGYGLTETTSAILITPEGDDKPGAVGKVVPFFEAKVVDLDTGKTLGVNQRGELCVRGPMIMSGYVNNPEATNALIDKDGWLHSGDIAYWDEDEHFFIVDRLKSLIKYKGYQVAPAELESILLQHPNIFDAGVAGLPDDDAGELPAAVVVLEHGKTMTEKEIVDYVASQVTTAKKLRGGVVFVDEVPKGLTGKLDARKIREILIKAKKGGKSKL
# Chain of Thyrotropin receptor (Homo sapiens) (P16473 whole entry, looked up): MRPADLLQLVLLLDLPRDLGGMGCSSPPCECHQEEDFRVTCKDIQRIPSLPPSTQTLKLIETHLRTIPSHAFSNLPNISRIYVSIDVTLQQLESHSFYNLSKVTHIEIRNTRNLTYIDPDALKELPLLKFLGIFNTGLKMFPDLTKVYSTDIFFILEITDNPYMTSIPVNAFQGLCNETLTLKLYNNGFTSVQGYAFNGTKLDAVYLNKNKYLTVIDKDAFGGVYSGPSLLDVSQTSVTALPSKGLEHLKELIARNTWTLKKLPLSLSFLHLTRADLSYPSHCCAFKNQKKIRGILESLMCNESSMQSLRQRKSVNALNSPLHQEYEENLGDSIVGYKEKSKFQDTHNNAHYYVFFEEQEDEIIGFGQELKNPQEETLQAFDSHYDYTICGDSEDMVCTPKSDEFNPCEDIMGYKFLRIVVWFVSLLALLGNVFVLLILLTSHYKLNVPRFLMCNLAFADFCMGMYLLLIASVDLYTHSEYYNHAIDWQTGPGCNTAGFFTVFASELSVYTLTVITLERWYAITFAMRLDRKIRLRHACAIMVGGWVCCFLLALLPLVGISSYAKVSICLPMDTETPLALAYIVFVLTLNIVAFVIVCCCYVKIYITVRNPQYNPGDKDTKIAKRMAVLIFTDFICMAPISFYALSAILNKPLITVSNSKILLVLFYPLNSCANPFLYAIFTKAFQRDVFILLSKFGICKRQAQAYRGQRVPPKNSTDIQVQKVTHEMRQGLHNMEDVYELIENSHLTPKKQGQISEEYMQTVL
# Chain of Nuclear receptor subfamily 1 group I member 3 (Homo sapiens) (Q14994 whole entry, looked up): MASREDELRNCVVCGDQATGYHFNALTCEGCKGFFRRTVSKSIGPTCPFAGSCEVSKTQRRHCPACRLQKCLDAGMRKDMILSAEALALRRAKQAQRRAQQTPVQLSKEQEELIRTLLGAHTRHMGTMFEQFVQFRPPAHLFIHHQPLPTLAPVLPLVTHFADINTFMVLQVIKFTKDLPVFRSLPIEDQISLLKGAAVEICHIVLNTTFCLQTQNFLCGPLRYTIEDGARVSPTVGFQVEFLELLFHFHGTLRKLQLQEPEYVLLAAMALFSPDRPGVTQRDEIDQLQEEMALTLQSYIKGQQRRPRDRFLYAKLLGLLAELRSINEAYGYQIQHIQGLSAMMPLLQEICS
compound,measurement,setting,value
O=C(OC[C@H]1O[C@@H](OC(=O)c2cc(O)c(O)c(OC(=O)c3cc(O)c(O)c(O)c3)c2)[C@H](OC(=O)c2cc(O)c(O)c(OC(=O)c3cc(O)c(O)c(O)c3)c2)[C@@H](OC(=O)c2cc(O)c(O)c(OC(=O)c3cc(O)c(O)c(O)c3)c2)[C@@H]1OC(=O)c1cc(O)c(O)c(OC(=O)c2cc(O)c(O)c(O)c2)c1)c1cc(O)c(O)c(OC(=O)c2cc(O)c(O)c(O)c2)c1,"activity change, negative = cytotoxicity",[1],11.4% [at 15.8 µM]
same,"activity change, negative = cytotoxicity",[2],-3.41% [at 19 µM]
same,"activity, negative = inhibition",[3],22.4% [at 19 µM]
same,Potency,[4],inactive
same,Potency,[5],16.5 µM (active)
same,"activity change, negative = inhibition",[6],-18.6% [at 23.6 µM]
same,"viability change, negative = cytotoxic",[7],-11.1% [at 19 µM]
same,"activity, negative = inhibition",[8],-0.544% [at 19 µM]
same,activation,[9],-3.23% [at 19 µM]
same,"activity, negative = inhibition",[10],-8.46% [at 19 µM]
same,activation,[11],-3.36% [at 19 µM]
Cc1onc(-c2ccccc2Cl)c1C(=O)N[C@@H]1C(=O)N2[C@@H]1SC(C)(C)[C@@H]2C(=O)O,Potency,[1],inactive
same,Potency,[2],inactive
same,Potency,[3],inactive
same,Potency,[4],inactive
same,Potency,[5],inactive
same,Potency,[6],inactive
same,Potency,[12],inactive
same,Potency,[13],inactive
CCOC(=O)O[C@]1(C(=O)OCCl)CC[C@H]2[C@@H]3CCC4=CC(=O)C=C[C@]4(C)[C@H]3[C@@H](O)C[C@@]21C,Potency,[1],inactive
same,Potency,[2],inactive
same,Potency,[3],inactive
same,Potency,[4],inactive
same,Potency,[5],inactive
same,Potency,[6],inactive
same,Potency,[7],inactive
same,Potency,[14],inactive
same,Potency,[13],inactive
O=C1CCCCCN1SSN1CCCCCC1=O,Potency,[1],inactive
same,Potency,[2],inactive
same,Potency,[3],24.3 µM (active)
same,Potency,[5],inactive
same,Potency,[6],inactive
same,Potency,[7],inactive
same,Potency,[8],27.3 µM (active)
same,Potency,[9],inactive
same,Potency,[12],inactive
same,Potency,[11],inactive
same,Potency,[13],inactive
Oc1cc2ccccc2c2ccccc12,Potency,[1],4.9 µM (active)
same,Potency,[2],27.3 µM (active)
same,Potency,[3],13.7 µM (active)
same,Potency,[5],8.63 µM (active)
same,Potency,[6],79.6 µM (active)
same,Potency,[7],17.2 µM (active)
same,Potency,[14],13.7 µM (active)
same,Potency,[12],7.7 µM (active)
C/C(=C(/OCCOc1ccc(Cl)cc1)c1ccc(Cl)cc1Cl)n1ccnc1,Potency,[1],inactive
same,Potency,[2],inactive
same,Potency,[3],inactive
same,Potency,[5],inactive
same,Potency,[6],inactive
same,Potency,[7],inactive
same,Potency,[14],inactive
same,Potency,[9],inactive
same,Potency,[12],inactive
same,Potency,[13],inactive
Cc1cc(O)c(C(C)(C)C)cc1C(C)(C)C,Potency,[1],21.9 µM (active)
same,Potency,[2],43.3 µM (active)
same,Potency,[3],54.5 µM (active)
same,Potency,[5],54.5 µM (active)
same,Potency,[6],inactive
same,Potency,[7],61.1 µM (active)
same,Potency,[9],inactive
same,Potency,[12],48.6 µM (active)
same,Potency,[11],inactive
Cc1[nH]nc2c1N=C(c1ccccc1Cl)c1cc([N+](=O)[O-])ccc1N2,Potency,[1],34.7 µM (active)
same,Potency,[2],43.3 µM (active)
same,Potency,[3],30.6 µM (active)
same,Potency,[5],24.3 µM (active)
same,Potency,[6],63.3 µM (active)
same,Potency,[7],27.3 µM (active)
same,Potency,[14],21.7 µM (active)
same,Potency,[8],7.7 µM (active)
same,Potency,[9],inactive
same,Potency,[12],34.4 µM (active)
same,Potency,[13],inactive
Oc1ccc(N=Nc2ccccc2)cc1,Potency,[1],inactive
same,Potency,[2],inactive
same,Potency,[3],inactive
same,Potency,[4],2.47 µM (active)
same,Potency,[5],49.2 µM (active)
same,Potency,[6],9.06 µM (active)
same,Potency,[8],inactive
same,Potency,[9],27.7 µM (active)
same,Potency,[13],49.2 µM (active)
O=C1C=CC(=O)N1,Potency,[1],22.5 µM (active)
same,Potency,[2],31.4 µM (active)
same,Potency,[3],8.86 µM (active)
same,Potency,[5],49.8 µM (active)
same,Potency,[6],32.6 µM (active)
same,Potency,[7],55.9 µM (active)
same,Potency,[14],55.9 µM (active)
same,Potency,[8],31.4 µM (active)
same,Potency,[9],inactive
same,Potency,[12],44.4 µM (active)
same,Potency,[11],inactive
same,Potency,[13],7.04 µM (active)
